Results published in the supplement of paper PMC10646978.
± gives the standard deviation.

Columns and labels:
Settings in all cases: modulator concentration 10 µM
[1] = system: RAW-Dual (murine macrophage reporter line); experiment: NF-kB reporter (SEAP) activity fold change vs agonist alone; higher = enhanced NF-kB activity
Procedure, shortened: (§1)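 In 384-well plates holding 50 000 RAW-Dual murine macrophage reporter cells per well, compound at 10 μM final was pre-incubated for 1 hour at 37 °C, after which a PRR agonist was added overnight. Supernatant SEAP read with QUANTI-Blue at 620 nm absorbance reported NF-κB, and Lucia luciferase read with QUANTI-Luc luminescence reported IRF. Fold change values come from dividing each reporter signal by the mean of agonist-only control wells on the same plate, averaged over replicate plates with propagated errors.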

[2] = system: RAW-Dual (murine macrophage reporter line); experiment: IRF reporter (Lucia luciferase) activity fold change vs agonist alone; higher = enhanced IRF activity
Procedure, shortened: as §1

[3] = system: RAW-Dual (murine macrophage reporter line); experiment: viability score (confluency relative to resting cells, overnight) (fraction); higher = more viable, active = viable (0.7 or more)
Procedure, shortened: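 Compound was added at a final 10 μM to RAW-Dual macrophages in 384-well plates and left overnight. Confluency was imaged with IncuCyte, and two masks were generated in IncuCyte software over all imaged wells. Each viability score is confluency relative to resting cells, and a compound met the cutoff only when both masks were above 70% of resting cells.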

[4] = agonist: CpG ODN 1826 0.5 ug/mL

Row | Compound | NF-kB reporter [1, 4] | NF-kB reporter ([1]; agonist: LPS 0.1 ug/mL) | NF-kB reporter ([1]; agonist: MPLA […]) | IRF reporter ([2]; agonist: 3'3'-cGAMP 10 ug/mL) | IRF reporter ([2]; agonist: LPS 0.1 ug/mL) | IRF reporter ([2]; agonist: MPLA […]) | viability score [3]
1 | COC(=O)C1C(=O)CC(C)(O)C(C(=O)OC)C1c1ccc2c(c1)OCO2 (centres undefined) | 1.03 ± 0.088 | 1.08 ± 0.081 | 0.958 ± 0.085 | 1 ± 0.038 | 1.57 ± 0.16 | 1.14 ± 0.11 | 0.989 (active)
2 | CCn1cc(C(=O)O)c(=O)c2cc(F)c(N3CCN(C)CC3)cc21.CS(=O)(=O)O | 1.12 ± 0.15 | 1.3 ± 0.22 | 0.938 ± 0.096 | 0.858 ± 0.037 | 1.45 ± 0.12 | 1.17 ± 0.11 | 0.986 (active)
3 | FC(F)(F)c1ccc(CNc2ccc(Cc3c[nH]c4ncc(Cl)cc34)cn2)cn1 | 0.154 ± 0.011 | 0.281 ± 0.028 | 0.378 ± 0.02 | 0.0391 ± 0.0019 | 0.335 ± 0.13 | 0.202 ± 0.083 | 0.978 (active)
4 | Cc1ccc(Nc2cc(N3CCCCC3)c(N)c3c2C(=O)c2ccccc2C3=O)cc1 | 1.26 ± 0.23 | 1.09 ± 0.067 | 0.964 ± 0.12 | 1 ± 0.057 | 1.56 ± 0.21 | 1.12 ± 0.12 | 0.996 (active)
5 | O=C(Nc1ccc(Br)cc1)c1cccc(S(=O)(=O)NC2CCCCC2)c1 | 0.746 ± 0.057 | 0.846 ± 0.076 | 1.24 ± 0.035 | 0.527 ± 0.019 | 1.04 ± 0.14 | 1 ± 0.17 | 0.983 (active)
6 | O=C1NC(=O)C(=Cc2ccc(-c3cccc(Cl)c3)o2)S1 | 0.774 ± 0.36 | 0.761 ± 0.064 | 0.776 ± 0.064 | 0.747 ± 0.032 | 1.13 ± 0.14 | 1.2 ± 0.16 | 0.943 (active)
7 | COc1ccc(N(CC(=O)NCCc2ccc(OC)c(OC)c2)S(=O)(=O)c2ccc(OC)c(OC)c2)cc1 | 0.951 ± 0.083 | 0.994 ± 0.062 | 0.934 ± 0.12 | 1.01 ± 0.041 | 1.44 ± 0.18 | 1.2 ± 0.11 | 1.01 (active)
8 | Nc1ncnc2c1nc(S)n2C1OC(CO)C(O)C1O (centres undefined) | 0.775 ± 0.061 | 0.9 ± 0.082 | 0.951 ± 0.11 | 0.957 ± 0.051 | 1.15 ± 0.067 | 1.27 ± 0.14 | 1.02 (active)
9 | O=C(NCCCO)C(=O)Nc1ccccc1F | 0.815 ± 0.07 | 0.894 ± 0.045 | 1 ± 0.099 | 0.968 ± 0.062 | 1.39 ± 0.08 | 1.46 ± 0.14 | 1 (active)
10 | C=CC(=O)Nc1cccc(Oc2nc(Nc3ccc(N4CCN(C)CC4)cc3)nc3ccsc23)c1 | 0.0541 ± 0.0029 | 0.0574 ± 0.0052 | 0.184 ± 0.036 | 0.0243 ± 0.0019 | 0.0856 ± 0.0056 | 0.0904 ± 0.035 | 0.0526 (inactive)
11 | CCCC(=O)Nc1ccc(OCC(O)CNC(C)C)c(C(C)=O)c1.Cl (centres undefined) | 1.14 ± 0.1 | 1.03 ± 0.05 | 0.983 ± 0.022 | 0.94 ± 0.054 | 1.01 ± 0.12 | 0.864 ± 0.11 | 0.999 (active)
12 | Cc1ccc(S(=O)(=O)Nc2c3ccccc3c(O)c3c4c(oc23)CC(C)(C)CC4=O)cc1 | 0.938 ± 0.075 | 1.04 ± 0.067 | 0.935 ± 0.058 | 0.842 ± 0.05 | 1.29 ± 0.14 | 1.02 ± 0.16 | 1.01 (active)
13 | NC(=O)C1CCCN1c1ncccc1C(F)(F)F (centres undefined) | 1.16 ± 0.068 | 1.09 ± 0.089 | 0.994 ± 0.028 | 1.01 ± 0.088 | 1.06 ± 0.063 | 1.01 ± 0.1 | 0.997 (active)
14 | Cc1cc(C)n2nc(C(=O)NN=Cc3ccc(N(C)C)cc3)nc2n1 | 1.1 ± 0.069 | 1.09 ± 0.067 | 0.934 ± 0.084 | 0.996 ± 0.033 | 1.37 ± 0.11 | 1.3 ± 0.25 | 1.01 (active)
15 | O=C(c1ccc(OC(F)(F)F)cc1)N1CCC(Oc2cnccn2)CC1 | 1.05 ± 0.42 | 1.23 ± 0.061 | 1.04 ± 0.066 | 0.902 ± 0.03 | 1.19 ± 0.13 | 1.28 ± 0.13 | 0.996 (active)
16 | COc1ccc2cc(CCC(C)=O)ccc2c1 | 1.23 ± 0.19 | 1.19 ± 0.56 | 1.06 ± 0.11 | 0.931 ± 0.03 | 1.18 ± 0.45 | 1.2 ± 0.098 | 0.95 (active)
17 | Cc1cc(CCNC(=O)c2nc3ccccc3s2)nn1C | 1.1 ± 0.062 | 0.978 ± 0.12 | 0.978 ± 0.053 | 0.953 ± 0.052 | 1.02 ± 0.048 | 0.943 ± 0.29 | 1 (active)
18 | O=C(C=Cc1cccnc1)c1cc2ccc1CCc1ccc(cc1)CC2 | 1.03 ± 0.058 | 0.76 ± 0.071 | 0.752 ± 0.05 | 0.639 ± 0.023 | 0.998 ± 0.063 | 1.03 ± 0.35 | 1.01 (active)
19 | CC(/C=C1\SC(=S)N(CC(=O)O)C1=O)=C\c1ccccc1 | 0.7 ± 0.036 | 0.822 ± 0.093 | 1.05 ± 0.094 | 0.977 ± 0.048 | 1.4 ± 0.29 | 1.66 ± 0.52 | 0.962 (active)
20 | NC(=O)c1cn(Cc2c(F)cccc2F)nn1 | 1.01 ± 0.075 | 0.951 ± 0.12 | 1 ± 0.049 | 1.17 ± 0.3 | 0.923 ± 0.08 | 0.906 ± 0.12 | 0.999 (active)
21 | Cc1ccc(C2(O)C=CC(C)(C(Cl)(Cl)Cl)C=C2)cc1 (centres undefined) | 0.687 ± 0.054 | 0.974 ± 0.063 | 1.02 ± 0.067 | 0.455 ± 0.093 | 0.989 ± 0.047 | 0.915 ± 0.14 | 1 (active)
22 | CNC(=O)[C@H](Cc1c[nH]c2ccccc12)NC(=O)[C@@H](CC(=O)NO)CC(C)C | 1.1 ± 0.26 | 1.33 ± 0.074 | 1.07 ± 0.074 | 0.88 ± 0.035 | 1.07 ± 0.12 | 1.12 ± 0.12 | 0.995 (active)
23 | COCCNCCOc1ccccc1C(C)C | 0.767 ± 0.12 | 1.03 ± 0.084 | 0.899 ± 0.069 | 0.895 ± 0.031 | 1.32 ± 0.26 | 1.26 ± 0.18 | 0.554 (inactive)
24 | Cl.NCc1ccc(S(N)(=O)=O)cc1 | 0.998 ± 0.097 | 0.965 ± 0.047 | 0.998 ± 0.078 | 0.964 ± 0.058 | 0.962 ± 0.038 | 0.928 ± 0.13 | 1 (active)
25 | Cc1cc(-c2ccc(NC(=O)c3ccc([N+](=O)[O-])cc3)c(C)c2)ccc1NC(=O)c1ccc([N+](=O)[O-])cc1 | 0.994 ± 0.067 | 0.988 ± 0.06 | 0.928 ± 0.064 | 0.966 ± 0.057 | 1.26 ± 0.08 | 1.15 ± 0.27 | 0.999 (active)
26 | O=C(CSC1CC(=O)N(c2ccc(C(=O)O)cc2)C1=O)Nc1ccc(F)cc1 (centres undefined) | 0.998 ± 0.081 | 0.967 ± 0.14 | 1.52 ± 0.53 | 0.578 ± 0.021 | 1.25 ± 0.15 | 1.38 ± 0.22 | 1.01 (active)
27 | CC(=O)Oc1cc2c(s1)CCN(C(C(=O)C1CC1)c1ccccc1F)C2 (centres undefined) | 0.988 ± 0.15 | 1.2 ± 0.36 | 0.844 ± 0.05 | 0.919 ± 0.035 | 1.28 ± 0.31 | 1.1 ± 0.18 | 0.985 (active)
